Compound activity (PubChem)
Mcl1 Noxa PPI: Mcl-1/Noxa interaction inhibition; Q07820; TR-FRET Mcl-1/Noxa peptide binding, 2 h; inhibition, % at 21.7 µM; hit rate 1.5% among 220,000; AID 1022;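 active = compounds that cut the protein-peptide binding signal by more than 50% relative to plate controls in a single-dose test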;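 note: His-tagged Mcl-1 with rhodamine Noxa BH3 peptide and terbium anti-His antibody; 0% = Mcl-1 plus Noxa peptide wells and 100% = peptide-only wells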
Target sequence (Q07820 whole entry, looked up): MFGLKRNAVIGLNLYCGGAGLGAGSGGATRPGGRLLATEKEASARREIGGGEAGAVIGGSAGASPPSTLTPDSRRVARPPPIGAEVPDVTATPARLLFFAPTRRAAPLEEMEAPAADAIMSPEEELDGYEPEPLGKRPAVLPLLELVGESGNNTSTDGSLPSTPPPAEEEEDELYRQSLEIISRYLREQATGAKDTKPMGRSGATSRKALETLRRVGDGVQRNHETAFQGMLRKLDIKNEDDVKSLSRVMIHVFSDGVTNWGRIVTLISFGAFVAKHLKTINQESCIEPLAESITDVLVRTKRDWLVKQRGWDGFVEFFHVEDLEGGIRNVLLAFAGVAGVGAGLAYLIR
Bim-Mcl-1: inhibitors of Bim-Mcl-1 interaction, human. AID 1009. Bead-based flow cytometry, Bim peptide-Mcl-1 binding. Q07820. inhibition, % at 10 µM. hit rate 0.1% among 190,000; in the data active = inhibition above about 40%;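 note: 0% = no compound tracer wells and 100% = peptide blocker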
14-3-3 Bad PPI: disrupts binding of bovine 14-3-3 zeta to phospho-Bad peptide. P63103. TR-FRET 14-3-3zeta/Dy647-pBad peptide displacement, 1 h. inhibition, % at 21.7 µM. hit rate 0.71% among 220,000;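 active = inhibition above about 70%, limit read from the data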;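 note: 0% = full 14-3-3 plus peptide FRET controls and 100% = background without 14-3-3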
Target sequence (P63103 whole entry, looked up): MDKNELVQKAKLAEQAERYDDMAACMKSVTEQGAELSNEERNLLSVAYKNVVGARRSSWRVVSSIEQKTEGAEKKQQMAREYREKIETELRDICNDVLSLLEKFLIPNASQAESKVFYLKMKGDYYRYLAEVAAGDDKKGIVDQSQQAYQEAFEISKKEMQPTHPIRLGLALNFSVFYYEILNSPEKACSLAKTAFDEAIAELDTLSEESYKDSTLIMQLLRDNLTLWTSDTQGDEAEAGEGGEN
Arbovirus anti: blocks arbovirus infection; arbovirus infection cell-based antiviral screen; inhibition, % at 10 µM; hit rate 0.37% among 200,000; AID 1251; in the data active = inhibition above about 30%
Mcl1-Bid inh: disrupts binding of human Mcl-1 to Bid peptide | Q07820 | TR-FRET Mcl-1/Bid-Dy647 peptide binding, 1536-well | inhibition, % at 21.7 µM | hit rate 0.97% among 220,000;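 active = compounds that cut the binding signal by more than half at the single screening dose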;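 note: His-tagged Mcl-1 with europium anti-His antibody binding Bid BH3 peptide; 0% = Mcl-1 plus peptide wells and 100% = peptide-only wells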
* = called active by the depositor; / = no result shown; [ ] = remark or other dose. In the library only some 3% were active in any assay of this set; here they are far more common.

SMILES | Mcl1 Noxa PPI | Bim-Mcl-1 | 14-3-3 Bad PPI | Arbovirus anti | Mcl1-Bid inh
NC(=O)c1cnn2c(-c3cccc(C(F)(F)F)c3)ccnc12 | 3 | / | -2 | / | 98*
C/C(CCc1ccc2c(c1)OCO2)=N\NC(=O)c1ccccc1 | 15 | -2 | 4 | 2 | -7
O=C(CSc1nc2[nH]ncc2c(=O)[nH]1)NCc1ccc(F)cc1 | 3 | -6 | -6 | 3 | -36
CCc1[nH]c(=O)c(C#N)c2c1CCCC2 | 9 | 0 | / | 2 | -11
O=C(NCc1ccccc1)c1ccc2c(=O)[nH]c3c(C(=O)NCC4CCCO4)sc(=S)n3c2c1 (centres undefined) | 64* | 0 | -17 | -15 | -35
CCc1ccc(S(=O)(=O)NC(=S)Nc2ccccc2)cc1 | 10 | -1 | 1 | 1 | -66
O=C1NC(=S)N/C1=C/c1ccc(-c2c(Br)cc([N+](=O)[O-])cc2Br)o1 | 86* | -2 | 95*[fluorescence artefact?] | -25 | 98*
Cc1ccc(NC(=O)Cn2c(O)c(N=NC(=O)c3cc([N+](=O)[O-])ccc3O)c3ccccc32)cc1 | 50* | / | -2 | / | -29
OC(CNC1CCCc2ccccc21)COc1ccc2ccccc2c1 (centres undefined) | 44 | -2 | 40 | -35 | 52*
COc1cccc(C(c2sc3nc(C)nn3c2O)N2CCc3ccccc3C2)c1 (centres undefined) | 52* | 0 | -7 | -2 | -9
Cn1c(C(=O)NC2CC2)cc(=O)n(C)c1=O | 1 | -1 | -11 | 4 | 5
CCc1nn2cc(C(=O)c3ccccc3O)cnc2c1-c1ccc(F)cc1 | 10 | -2 | -8 | 41* | -23
CCN(CC)C(=O)CC(c1cc(OC)c(OC)c(OC)c1)c1c(OC)cc(OC)c2c(-c3ccccc3)cc(=O)oc12 (centres undefined) | 96* | / | 62 | / | -93
Cc1sc(NC(=O)c2sc3nc4c(C)cccc4cc3c2N)c(C#N)c1C | 96* | 0 | 60 | -14 | 97*
O=C(Cc1ccccc1)N/N=C/c1ccc(S(=O)(=O)O)o1 | -20 | / | 3 | / | -15
Cc1ccc(CNC(=O)CCS(=O)(=O)c2cccc3nonc23)cc1 | 4 | -1 | -5 | 6 | 93*
O=S(=O)(Nc1cccc2c1CCCC2)c1ccc(Cl)cc1 | -8 | -3 | 7 | -12 | -84
CC(C)C(c1nnnn1CCc1ccccc1)N1CCOCC1 (centres undefined) | 26 | -1 | 70* | -5 | -11
COc1ccc(-c2csc(Nc3ccc(S(N)(=O)=O)cc3)n2)cc1 | 53* | 1 | 70*[fluorescence artefact?] | 12 | -5
COc1ccc2[nH]c3c(=O)n(CCc4ccccc4)cnc3c2c1 | 6 | / | 0 | / | 2
c1ccc2c(c1)oc1c(N3CCOCC3)ncnc12 | 31 | -1 | 81* | 9 | 28
C#Cc1ccc([C@H]2C=C(C(=O)N3CCOCC3)O[C@@H](OCC)[C@@H]2CCCO)cc1 | 0 | 0 | 1 | 2 | -6
O=C(CSc1n[nH]c(=O)[nH]c1=O)Nc1cccc(S(=O)(=O)N2CCOCC2)c1 | -1 | 1 | -11 | 9 | -40
O=C(Cn1nnc2c(cnn2-c2ccc(F)cc2)c1=O)Nc1ccccc1C(F)(F)F | 3 | -4 | -6 | -10 | -27
O=C1CCCC(O)=C1Sc1ccccc1C(=O)O | -8 | 1 | 4 | 9 | -67
SMILES | Mcl1 Noxa PPI | Bim-Mcl-1 | 14-3-3 Bad PPI | Arbovirus anti | Mcl1-Bid inh
CC[N+]1=CN(c2ccccc2)C(C)=CC1(C)C | 8 | 2 | 82*[fluorescence artefact?] | 1 | -69
Cc1ccc(-c2ccc(/C=C3/NC(=O)NC3=O)o2)cc1[N+](=O)[O-] | 77* | 2 | 90*[fluorescence artefact?] | -32 | 73*
COc1ccccc1NC(=S)NNC(=O)c1ccccc1Br | -33 | -8 | -15 | 3 | -162
O=C(Nc1ccccc1Cl)c1cnccn1 | 83* | 1 | -2 | 6 | -23
Cc1nn(CC(O)COc2ccc3c(c2)CCC3)c(C)c1Br (centres undefined) | 6 | -3 | 0 | 5 | 3
C=CCc1ccccc1OCC(O)CN1CCN(C(=O)OCC)CC1 (centres undefined) | 12 | -2 | 4 | 3 | -45
O=C1ON=C(c2ccccc2)/C1=C/c1cccnc1 | 23 | 2 | 3 | 12 | -11
Oc1ccc(N=Nc2cccc(Cl)c2)cc1C=Nc1ccc(N2CCOCC2)cc1 | 86* | 0 | 16 | -12 | 56*
CC(C)Oc1ccc(C(=O)NC(=S)Nc2ccc(Cl)c(C(=O)O)c2)cc1 | 3 | / | 35 | / | -7
Cc1c(N=Nc2c(-c3ccc([N+](=O)[O-])cc3)[nH]n(C(N)=S)c2=O)cccc1[N+](=O)[O-] | 116* | 0 | 92* | -7 | 98*
COc1ccccc1C(=O)Nc1ccc(N2CCCCC2)cc1 | 11 | -6 | 13 | 6 | -25
CN(C)c1ccc(/C=C2\SC(=O)N(CC(O)Cn3c4ccccc4c4ccccc43)C2=O)cc1 (centres undefined) | -2 | 6 | 17 | -5 | -8
O=C(NCC1CCCO1)/C(=C/c1cn(-c2ccccc2)nc1-c1cccnc1)NC(=O)c1ccccc1 (centres undefined) | 6 | 2 | -3 | 1 | -7
CCn1cc(C(=O)NCc2cccs2)c(=O)c2cc(S(=O)(=O)N3CCOCC3)ccc21 | 20 | / | 11 | / | 51*
COc1ccc(C2SCC(=O)N2CCCN(C)C)cc1 (centres undefined) | 6 | -1 | -1 | 3 | 91*
Cc1ccc(S(=O)(=O)CCSC(=N)N)cc1 | 9 | -3 | -2 | 0 | -6
O=C1C2C3C=CC(CO)(O3)C2C(=O)N1c1ccccc1-c1ccccc1 (centres undefined) | 53* | -14 | 8 | -1 | 5
CC(=O)N(c1ccccc1)c1ccc([N+](=O)[O-])cc1[N+](=O)[O-] | 18 | -5 | -3 | -15 | -9
COc1ccc(C2CC(c3ccc(OC)cc3)n3nc(N)nc3N2)cc1 (centres undefined) | / | / | / | 1 | /
Cc1ccc(-n2c(SCC(=O)NCc3ccco3)nc3sc4c(c3c2=O)CC(C)(C)SC4)cc1 | -85 | 2 | -25 | 2 | 89*
COc1ccc(S(=O)(=O)N2CCC(C(=O)NCc3cccc(OC)c3)CC2)cc1 | -3 | 1 | -3 | 5 | -2
Cc1ccc(N2CCN(S(=O)(=O)c3ccc4c(c3)n(C)c(=O)c(=O)n4C)CC2C)cc1 (centres undefined) | 15 | -7 | 1 | -2 | -2
COC(=O)C1=C(C)N(C)C(=O)NC1c1cc2c(cc1[N+](=O)[O-])OCO2 (centres undefined) | 52* | 0 | 1 | -3 | -23
CN1CCN(CCCN2c3ccccc3Sc3ccc(Cl)cc32)CC1 | 77* | -1 | 46 | -43 | 45
Nc1ccc(Cc2ccc(N)c(O)c2)cc1O | 87* | 2 | 47 | 6 | 27
CCN(CC)Cc1cc(C(=O)O)c(-c2ccccc2)o1 | -3 | / | 1 | / | -52
COc1ccc(C(=O)NCCSCc2ccccc2)cc1OC | 3 | 0 | -11 | -1 | -26
